Source: PubChem
RORgamma inh – inhibitors of mouse ROR gamma transcriptional activity; hit rate 5.4% among 310,000; AID 2551; P51450; Potency, µM (highest dose often 53.6 µM), inactives show at the top dose activity change, negative = inhibition, actives largely listed as inhibitors; Drosophila S2 Gal4-RORgamma UAS-luciferase reporter, 20 h; note: nearly all actives have a fitted effect of over 60% in size
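In this cell-based reporter format, copper sulfate (700 uM final) drives Gal4–ROR gamma fusion expression from a metallothionein promoter in Drosophila Schneider cells; compounds preincubated 1 hr, reporter read after 20 hr at ambient temperature.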
TDP1 cell CPT – DT40-hTDP1 cell growth loss with CPT. chicken DT40 Tdp1-/-;hTDP1 cells + 20 nM CPT, ATP luminescence, 48 h. Potency, µM (doses to about 46.2 µM), for inactives: at the top dose activity change, negative = growth inhibition, hits mostly inhibitors. hit rate 12% among 420,000; note: nearly all actives have a fitted effect of over 55% in size
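Chicken DT40 Tdp1-/- cells stably complemented with human TDP1 were seeded at 400 cells/well in medium containing 20 nM camptothecin, exposed to pin-transferred compounds, and grown at 37 °C for at least 48 hr. Viability was read as ATP luminescence.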
ELG1 repair inh – ELG1-dependent DNA repair inhibition; Potency, µM (highest dose often 46.1 µM), inactives show at the highest dose activity change, negative = inhibition, actives largely listed as inhibitors; HEK293T ELG1-luciferase reporter, luminescence, 16 h; DNA damage induced by 5-fluorouridine; hit rate 2.3% among 330,000; note: nearly all actives have a fitted effect of over 55% in size
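Reporter activity after DNA damage by 5-fluorouridine is monitored. Compound-treated cells incubate 16 hr at 37 °C, then ONE-Glo is added for 30 min before luminescence reading.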
ALOX12 inh – blocks human arachidonate 12S-lipoxygenase; hit rate 1.1% among 580,000; Potency, µM (series often up to 108 µM), for inactives: at the top dose activity change, negative = inhibition, hits mostly inhibitors; P18054; purified 12hLO, xylenol orange hydroperoxide absorbance; AID 1671190
Target sequence (P18054 whole entry, looked up): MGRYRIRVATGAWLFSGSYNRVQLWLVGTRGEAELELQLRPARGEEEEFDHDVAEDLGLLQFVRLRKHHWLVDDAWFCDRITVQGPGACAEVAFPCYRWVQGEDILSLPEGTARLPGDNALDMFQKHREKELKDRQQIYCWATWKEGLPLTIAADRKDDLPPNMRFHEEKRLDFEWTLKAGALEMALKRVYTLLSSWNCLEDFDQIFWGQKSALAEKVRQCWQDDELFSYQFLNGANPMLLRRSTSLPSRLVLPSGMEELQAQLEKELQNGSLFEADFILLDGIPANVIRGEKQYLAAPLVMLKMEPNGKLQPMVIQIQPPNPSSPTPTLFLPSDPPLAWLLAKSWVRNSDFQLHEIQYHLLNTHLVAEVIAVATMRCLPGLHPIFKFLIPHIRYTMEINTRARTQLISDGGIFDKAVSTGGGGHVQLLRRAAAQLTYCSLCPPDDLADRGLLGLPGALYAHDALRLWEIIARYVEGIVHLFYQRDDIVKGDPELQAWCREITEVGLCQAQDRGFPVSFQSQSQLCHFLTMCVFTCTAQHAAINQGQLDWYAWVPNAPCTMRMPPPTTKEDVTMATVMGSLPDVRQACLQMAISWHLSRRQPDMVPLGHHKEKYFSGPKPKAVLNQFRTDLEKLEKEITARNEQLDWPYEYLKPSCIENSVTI
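Purified human 12hLO at 150 nM in 25 mM Hepes, 0.01% Triton X-100, pH 7.0, preincubated 15 min at room temperature with compound. Reaction started with 40 uM arachidonic acid, 30 min at room temperature. Hydroperoxide measured by Fe-xylenol orange, 573/405 nm absorbance ratio.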
TDP1 cell noCPT – qHTS for Inhibitors of human tyrosyl-DNA phosphodiesterase 1 (TDP1): qHTS in cells in absence of CPT | Potency, µM (top dose mostly 46.2 µM), without a hit: at the top dose activity change, negative = growth inhibition, actives largely listed as inhibitors | hit rate 15% among 420,000 | DT40 Tdp1-/- hTDP1 cells, no CPT, ATP luminescence, 48 h; note: nearly all actives have a fitted effect of over 55% in size
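DT40 Tdp1-/-;hTDP1 cells, no CPT (DMSO vehicle only), 400 cells/well; compounds pin-transferred; ≥48 hr, 37 °C; CellTiter-Glo 30 min RT dark, luminescence read.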
Gal4-VP16 FLuc – Gal4-VP16 reporter inhibition counter-screen; Drosophila S2 Gal4-VP16 UAS-luciferase, luminescence, 20 h; Potency, µM (top dose mostly 53.6 µM), without a hit: top-dose activity, negative = inhibition, most hits filed as inhibitors; hit rate 3.5% among 310,000; AID 2546;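 note: Gal4-VP16 expression switched on by copper sulfate through the metallothionein promoter; nearly all actives have a fitted effect of over 50% in size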
* = called active by the depositor; ? = inconclusive; . = not tested or not shown; [ ] = dose if it differs, or a comment. In the library only some 15% were active in any assay of this set; here they are far more common. Calls come from the whole dose curve; as a rule, active = well fitted curve in the direction sought with a large enough effect; inconclusive = small, poorly fitted or top-dose-only effect, or another doubt; inactive = no such curve, though single readings can be large; an effect the other way counts as inactive or inconclusive. % is set by controls: 0 for no effect and ±100 for the full control effect; potency is the fitted concentration of half-maximal effect.

SMILES	RORgamma inh	TDP1 cell CPT	ELG1 repair inh	ALOX12 inh	TDP1 cell noCPT	Gal4-VP16 FLuc
Cc1ccc2nc(NC(=O)C(NS(=O)(=O)c3cccc4nsnc34)C(C)C)sc2c1 (stereo not drawn)	?	29µM*	-11%	-16%	?	?
O=C1Nc2ccccc2N(C(=O)c2ccc3ccccc3c2)C1c1nc2ccccc2[nH]1 (stereo not drawn)	.	10µM*	.	-12%	21µM*	.
COc1ccc(OC)c(NC(=O)C(C)SCc2nc3sc(C)c(C)c3c(=O)[nH]2)c1 (stereo not drawn)	.	?	?	8%	?	.
O=c1c2ccc(Cl)cc2nc(-c2ccc([N+](=O)[O-])cc2)n1O	8.9µM*	8.2µM*	9.2µM*	-13%	8.2µM*	18µM*
C/C(=N/Nc1ccc(C(=O)O)cc1)c1ccc2c(c1)Nc1ccccc1S2	.	-8%	.	28µM*	-1%	.
O=C(Cc1nc(-c2ccc([N+](=O)[O-])cc2)cs1)Nc1ccccc1	2%	22µM*	?	8%	16µM*	-17%
CCc1ccc(C(=O)COC(=O)Cc2cccc3ccccc23)cc1	.	.	.	8%	.	.
O=C(NN=C1c2ccccc2-c2ccccc21)c1ccccn1	3.2µM*	?	4%	25%	?	4.5µM*
CN(C)C(=O)CNS(=O)(=O)c1cc(F)cc(F)c1	.	.	.	-40%	.	.
COC(=O)C[C@H]1c2cc(C(F)(F)F)ccc2S(=O)(=O)N1C1CCCCC1	.	?	.	17%	?	.
Cc1cc(C)cc(NC(=O)Nc2ccc(N3CCCCC3)cc2)c1	-30%	?	?	?	?	-6%
O=C1NC(=Nc2ccccc2)S/C1=C\c1cccn1-c1ccccc1	?	9.2µM*	?	?	21µM*	-22%
COCCNC(=O)[C@H]1C[C@H](Oc2ccccc2)CN1C(=O)NCCc1ccccc1	.	.	.	32%	.	.
Cc1ccoc1C(=O)N[C@@H]1CN(c2ncccn2)C[C@H]1CO	.	.	.	24%	.	.
CCC(=O)Nc1ccc(NC(=O)c2ccco2)cc1	-37%	-12%	?	8%[57.4 µM]	-22%	-15%
O=C(CSc1nc2ccccc2c(=O)n1CCCC(=O)N1CCCC1)NCc1ccco1	6%	-25%	-7%	-9%	-18%	4%
CS(=O)(=O)c1nc(-c2ccccc2)cc(C(F)(F)F)n1	0.5µM*	1µM*	?	-3%	1.2µM*	1.6µM*
O=C(NCC(F)(F)F)C1CN(c2ccccc2)C(=O)N1 (stereo not drawn)	.	.	.	-7%[176 µM]	.	.
COc1ccc(CNC(=O)Cn2nc(C(F)(F)F)c(Br)c2C)cc1	5%	-19%	-7%	63%	?	0%
CC(=O)N1CCN(C(=O)C[C@@H]2c3nc(NC(=O)C4CCCCC4)sc3C[C@@H]3[C@](C)(CO)[C@H](O)CC[C@]32C)CC1	.	.	.	-20%	.	.
CCn1c(C(=O)N2CCC(C(=O)NCc3ccc4c(c3)OCO4)CC2)cc2sccc21	?	23µM*	7.3µM*	-2%	15µM*	-10%
O=C(NC1CCN(Cc2ccccc2)CC1)c1ccc(I)cc1	20%	-22%	.	?	-12%	-3%
CCn1c(=O)n(CC)c2cc(N3CCCCC3)c(NC(=O)Nc3cc(OC)ccc3OC)cc21	.	.	.	-15%	.	.
COc1ccc2c(c1)CCN=C2Cc1ccc(OC)c(OC)c1	?	?	-25%	?	16µM*	1%
Cc1oc(-c2cccs2)nc1CC(=O)NCc1ccc(CN2CCC(C)CC2)cc1	.	.	.	-6%	.	.
SMILES	RORgamma inh	TDP1 cell CPT	ELG1 repair inh	ALOX12 inh	TDP1 cell noCPT	Gal4-VP16 FLuc
O=C(CSc1ccc(Cl)cc1)c1cc2ccccc2oc1=O	.	.	.	7.1µM*	.	.
Cc1ccc(S(=O)(=O)CCC(=O)Nc2cc(C)on2)cc1	.	-7%	.	-3%	-9%	.
N#Cc1cccc(Oc2ccc(C(=O)OCC(=O)c3ccccc3)cc2)c1C#N	.	.	.	2%	.	.
CCOC(=O)C1CCCN(c2nc3ccccc3nc2C(C#N)C(=O)NCc2ccccc2)C1 (stereo not drawn)	-7%	?	-29%	-7%	9.2µM*	0%[0.365 µM]
Cc1c(C(=O)C(F)(F)F)c2ccccc2n1CCOc1ccccc1F	.	.	.	-29%	.	.
COC(=O)CCC(=O)Oc1ccc(OC(=O)CCC(=O)OC)cc1	13µM*	.	?	.	.	?
CSc1cccc(NC(=O)C2CCN(S(=O)(=O)c3ccc4[nH]c5c(c4c3)CCCCC5)CC2)c1	.	?	.	?	21µM*	.
CCOc1ccc(S(=O)(=O)N2CCN(C(=O)Cc3ccc(S(=O)(=O)N4CCOCC4)s3)CC2)cc1	.	?	-13%	-1%	23µM*	.
CCCCCCCC1(C)NC(=O)NC1=O (stereo not drawn)	6%	-1%	-7%	17%	-12%	-1%
COc1ccc(-c2c(NC(=O)c3ccc(F)cc3)oc3ccccc3c2=O)cc1	.	.	.	15%	.	.
COc1cc(/C=C2\Oc3cc(OS(=O)(=O)c4ccc(C)cc4)ccc3C2=O)cc(OC)c1OC	.	.	.	-20%	.	.
O=C(NCc1ccccc1Cl)c1c2c(nc3ccccc13)C(=O)N(C1CCCCC1)C2	.	18µM*	.	?	?	.
C[C@H](CO)N1C[C@H](C)[C@@H](CN(C)S(=O)(=O)c2ccc(-c3ccccc3)cc2)OCc2cn(nn2)CCCC1=O	.	-26%	.	?	?	.
COc1ccc(N2CCN(C(=O)CSc3nnc(-c4cccnc4)n3-c3ccc(F)cc3)CC2)cc1	30%	?	?	-19%	21µM*	0%
Cc1ccc(-n2nc3c(N4CCC(C(=O)N5CCCCCC5)CC4)nnc(C)c3c2C)cc1	-21%	7.3µM*	-48%	.	5.8µM*	-11%
CC(=O)c1cc(C#N)c(SCC(=O)OC(C)C)nc1C	-43%	?	18%	2%	?	1%[0.365 µM]
CCC/C(C#CCCN1C(=O)c2ccccc2C1=O)=C1/c2ccccc2C(=O)N1c1ccccc1	.	18µM*	?	?	?	.
Cc1[nH]c(C)c(S(=O)(=O)Nc2ccc(OC(F)(F)F)cc2)c1C(=O)N1CCCCC1	3%	21µM*	-1%	-3%	16µM*	-1%
CC(C)(O)C#Cc1cccc(-c2nc(C(=O)NCCCN3CCOCC3)cc3c2[C@H](CCO)N(S(=O)C(C)(C)C)C3)c1 (stereo partly drawn)	.	-13%	.	?	-5%	.
O=C(O)c1ccccc1C(=O)Nc1ccc(Nc2ccc([N+](=O)[O-])cc2[N+](=O)[O-])cc1	29%	-3%	2%	-25%	-17%	-11%
